Most compounds without a hit are left out; they make up all but 19% or so of the library.
HT1080 IDH1KD tx: qHTS for induction of synthetic lethality in tumor cells producing 2HG: qHTS for the HT-1080-IDH1KD cell line | HT-1080 IDH1 knockdown viability, ATP luminescence, 48 h | Potency, µM (titrated, usually from 46.1 µM), for inactives: top-dose activity, negative = toxicity, hits mostly cytotoxic | 360,000 tested, 2% active | AID 686971, 2013;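 also: potency is read from the fitted curve at half-maximal effect; 0% = DMSO wells and -100% = cell-free medium wells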
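Cytotoxicity counter-line: IDH1KD HT-1080, 48 h, CellTiter-Glo. Curves classed by r2, magnitude and activity.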
HT1080NT lethal: qHTS for induction of synthetic lethality in tumor cells producing 2HG: qHTS for the HT-1080-NT fibrosarcoma cell line; HT-1080-NT fibrosarcoma viability, CellTiter-Glo ATP luminescence, 48 h; 360,000 tested, 1.6% active; AID 686970, 2013; Potency, µM (titrated, usually from 46.1 µM), for inactives: top-dose activity, negative = less viability, most hits filed as cytotoxic;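 also: NT is the 2HG producing partner of a matched IDH1 knockdown line; potency is read from the fitted curve at half-maximal effect; 0% = DMSO-treated cells and -100% = media-only wells without cells; nearly all actives have a fitted effect of over 55% in size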
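HT-1080-NT; 750 cells/well; 5% FBS RPMI; 48 h compound, 37 degrees C; CellTiter-Glo luminescence; curve fitting and curve-class assignment.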
TDP1 cell CPT: qHTS for Inhibitors of human tyrosyl-DNA phosphodiesterase 1 (TDP1): qHTS in cells in presence of CPT; chicken DT40 Tdp1-/-;hTDP1 cells + 20 nM CPT, ATP luminescence, 48 h; Potency, µM (highest dose often 46.2 µM), for inactives: at the top dose activity change, negative = growth inhibition, hits mostly inhibitors; 420,000 tested, 12% active; also: potency is read from the fitted curve at half-maximal effect; nearly all actives have a fitted effect of over 55% in size
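Chicken DT40 Tdp1-/- cells stably complemented with human TDP1 were seeded at 400 cells/well in medium containing 20 nM camptothecin, exposed to pin-transferred compounds, and grown at 37 °C for at least 48 hr. Viability was read as ATP luminescence.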
IL1B secr inh: qHTS for Inhibitors of Inflammasome Signaling: IL-1-beta AlphaLISA Primary Screen; AID 743279, 2014; THP-1 LPS/ATP IL-1B secretion, AlphaLISA, 16 h; stronger effect = lower value; 360,000 tested, 4.7% active; activity change, % at 57.5 µM; in the data active = activity change below about -50%; inconclusive = mostly about -30% to -49%
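THP-1 cells pretreated 1 hr with compounds (up to 57.5 uM final), then stimulated with LPS (250 ng/mL final) plus ATP (1.25 mM final); secreted IL-1B measured by AlphaLISA after 16 hr, decreased signal indicating inhibition.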
ELG1 DNA repair: qHTS screen for small molecules that inhibit ELG1-dependent DNA repair in human embryonic kidney (HEK293T) cells expressing luciferase-tagged ELG1 | HEK293T ELG1-luciferase reporter, luminescence, 16 h; DNA damage induced by 5-fluorouridine | Potency, µM (highest dose often 46.1 µM), without a hit: at the highest dose activity change, negative = inhibition, most hits filed as inhibitors | 330,000 tested, 2.3% active; also: potency is read from the fitted curve at half-maximal effect; nearly all actives have a fitted effect of over 55% in size
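5-Fluorouridine DNA damage + compound/DMSO, 2,000 cells/well, 16 h, 37 °C/5% CO2. ONE-Glo, 30 min RT, luminescence. Readout = decrease in reporter signal.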
DT40 TDP1 no CPT: qHTS for Inhibitors of human tyrosyl-DNA phosphodiesterase 1 (TDP1): qHTS in cells in absence of CPT; AID 686978, 2013; DT40 Tdp1-/- hTDP1 cells, no CPT, ATP luminescence, 48 h; Potency, µM (titrated, usually from 46.2 µM), inactives show at the top dose activity change, negative = growth inhibition, most hits filed as inhibitors; 420,000 tested, 15% active; also: potency is read from the fitted curve at half-maximal effect; nearly all actives have a fitted effect of over 55% in size
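Seeded 400 DT40-hTDP1 cells/well (vehicle DMSO, no 20 nM CPT); pinned compounds; ≥48 hr at 37 °C; CellTiter-Glo luminescence as viability measure.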
Numbers without * were called inactive; [ ] = another dose, or the depositor's remark. Unless noted, calls follow the shape of the dose curve; as a rule, active = well fitted curve in the direction sought with a large enough effect; inconclusive = small, poorly fitted or top-dose-only effect, or another doubt; inactive = no such curve, though single readings can be large; an effect the other way counts as inactive or inconclusive. Unless noted, % is scaled to controls: 0 for no effect and ±100 for the full control effect.

`CCc1ccc(-c2cc(C(F)(F)F)n3nc(C(=O)Nc4c(C)nn(Cc5ccc(F)cc5)c4C)cc3n2)s1` gave HT1080 IDH1KD tx inconclusive, HT1080NT lethal 6%, TDP1 cell CPT inconclusive, IL1B secr inh inconclusive, ELG1 DNA repair inconclusive and DT40 TDP1 no CPT 23µM*.
For O=C(COc1ccccc1F)N1CCN(Cc2cc(=O)n3nc(-c4ccccc4Cl)sc3n2)CC1 the results were TDP1 cell CPT inconclusive and DT40 TDP1 no CPT 15µM*.
O=P(O)(O)Cc1c(Cl)cccc1Cl was read as HT1080 IDH1KD tx inconclusive, HT1080NT lethal 21%, TDP1 cell CPT 4%, IL1B secr inh 22, ELG1 DNA repair 0% and DT40 TDP1 no CPT -6%.
`CN1CCC(N(C)c2ncnc3ccc(Br)cc23)CC1` gave HT1080 IDH1KD tx -10%, HT1080NT lethal -11%, TDP1 cell CPT inconclusive, IL1B secr inh -18, ELG1 DNA repair inconclusive and DT40 TDP1 no CPT inconclusive.
Cc1ccc2cc(C=C(C#N)C#N)c(Cl)nc2c1 was read as HT1080 IDH1KD tx -12%, HT1080NT lethal -1%, TDP1 cell CPT 2.1µM*, IL1B secr inh -96*, ELG1 DNA repair -24% and DT40 TDP1 no CPT 2.9µM*.
For O=C(O)c1ccc2[nH]cc(CCCCN3CC=C(c4ccccc4)CC3)c2c1 the results were TDP1 cell CPT 10% and DT40 TDP1 no CPT -11%.
Screening CCCNC(=O)N1[C@H]2CC[C@@H]1C(C(=O)OC)=C(c1cc3ccccc3s1)C2 returned HT1080 IDH1KD tx 2%, HT1080NT lethal 3%, TDP1 cell CPT 12µM* and IL1B secr inh 5.
Screening CCOC(=O)CC(NC(=O)C(Cc1ccc(N(CCCl)CCCl)cc1)NC(C)=O)C(=O)OCC (configuration not stated) returned HT1080 IDH1KD tx inconclusive, HT1080NT lethal inconclusive, TDP1 cell CPT 1.5µM*, IL1B secr inh -79*, ELG1 DNA repair 0% and DT40 TDP1 no CPT 0.52µM*.
`C1=C(CCNCc2ccccc2)CCCC1` gave HT1080 IDH1KD tx -2%, HT1080NT lethal 3%, TDP1 cell CPT -22%, IL1B secr inh -3, ELG1 DNA repair 2% and DT40 TDP1 no CPT -11%.
Screening COc1ccc(NP(=O)(Oc2ccc(Cl)cc2)Oc2ccc(Cl)cc2)cc1OC returned HT1080 IDH1KD tx inconclusive, HT1080NT lethal inconclusive, TDP1 cell CPT 18µM*, IL1B secr inh inconclusive, ELG1 DNA repair inconclusive and DT40 TDP1 no CPT 26µM*.
O=C1Nc2cc(Cl)c(Cl)cc2N2CCNC[C@H]12 was read as TDP1 cell CPT -31% and DT40 TDP1 no CPT inconclusive.
Screening CCCC1CCCCC12C(=O)NC(=O)NC2=O (configuration not stated) returned HT1080 IDH1KD tx -2%, HT1080NT lethal 17%, TDP1 cell CPT inconclusive, IL1B secr inh 25 and DT40 TDP1 no CPT inconclusive.
Screening ClCCN(CCCl)c1ccc(C=Nc2ccncc2)cc1 returned TDP1 cell CPT inconclusive and DT40 TDP1 no CPT 11µM*.
`O=C(Nc1ccccc1)N1CCCC2(CCN(C(=O)Oc3ccccc3)CC2)C1` gave TDP1 cell CPT 13% and DT40 TDP1 no CPT inconclusive.
`O=[N+]([O-])c1ccc(N(CCO)CCO)c2c1no[n+]2[O-]` gave HT1080 IDH1KD tx 5.8µM*, HT1080NT lethal 8.2µM*, TDP1 cell CPT 0.092µM*, IL1B secr inh -103* and DT40 TDP1 no CPT 0.16µM*.
`Cc1ccc(-n2c(/C=C/c3ccccn3)nc3ccccc3c2=O)cc1` gave HT1080 IDH1KD tx 9%, HT1080NT lethal 0%, TDP1 cell CPT inconclusive, IL1B secr inh -19, ELG1 DNA repair inconclusive and DT40 TDP1 no CPT inconclusive.
COc1cccc(NC(=O)C2CCN(c3nnc(C)c4c(C)n(-c5ccccc5)nc34)CC2)c1 was read as TDP1 cell CPT inconclusive and DT40 TDP1 no CPT 23µM*.
`CC1=C2CCC3C4CCC(=O)[C@@]4(C)CCC3[C@]2(C)CCC1=O` (some centres not stated) gave TDP1 cell CPT -15% and DT40 TDP1 no CPT -20%.
Screening CCN(CC)CCN1C(=O)CN=C(c2ccccc2F)c2cc(Cl)ccc21 returned TDP1 cell CPT inconclusive and DT40 TDP1 no CPT 27µM*.
COc1ccc(Nc2c(-c3cc(Br)ccc3O)nc3ncccn23)cc1OC was read as TDP1 cell CPT 18µM* and DT40 TDP1 no CPT 23µM*.
Screening C[C@]12CC[C@@H]3c4ccc(O)c(O)c4CC[C@H]3[C@@H]1CC[C@@H]2O returned HT1080 IDH1KD tx inconclusive, HT1080NT lethal inconclusive, TDP1 cell CPT 26µM*, IL1B secr inh inconclusive and DT40 TDP1 no CPT 13µM*.

Screening results (PubChem BioAssay)
